A selection: hits, their analogues and other compounds. The true share with any hit is near 21%.
Shiga toxin inh = inhibitors of Shiga toxin in Vero cells; Vero cells, Shiga toxin protein synthesis inhibition reporter; inhibition, % at 38.7 µM; 290,000 tested, 9.2% active; in the data active = inhibition mostly above about 28%, no sharp cut-off; inactive = mostly below about 43%; note: 0% is about no effect
Pf growth 96h = P. falciparum growth inhibition at 96 hours; P. falciparum luciferase reporter growth, 96 h; Potency, µM (top dose mostly 28.7 µM), for the others: at the top dose activity change, negative = inhibition, hits mostly inhibitors; 320,000 tested, 6.9% active; note: potency is the fitted concentration of half-maximal effect; % is set by controls: 0 for no effect and ±100 for the full control effect
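Two parasite generations (96 h, 37 C, 5% CO2) of compound exposure in infected erythrocytes (0.05% parasitemia, 2% hematocrit). Luciferase-reporter P. falciparum; decreased luminescence indicates inhibited growth, aimed at apicoplast-acting delayed death.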
CHX counter = counter-screen for Shiga toxin inhibitors: cycloheximide protein synthesis inhibition | cell reporter, cycloheximide protein synthesis inhibition counterscreen | max response, % | 300,000 tested, 12% active; in the data active = max response mostly above about 13%, no sharp cut-off; inactive = mostly below about 14%; note: read at 38.3 µM for the half of the compounds with a filed dose; 0% is about no effect
Pf growth 48h = inhibits P. falciparum growth in the first generation, 48 h. 310,000 tested, 5.9% active. Potency, µM (top dose mostly 28.7 µM), inactives show top-dose activity change, negative = inhibition, actives largely listed as inhibitors. AID 504832. P. falciparum luciferase growth in erythrocytes, 48 h; note: potency is the fitted concentration of half-maximal effect; % is set by controls: 0 for no effect and ±100 for the full control effect
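Luminescence readout; reporter = integrated firefly luciferase in P. falciparum. RBC culture at 2% hematocrit, 0.1% parasitemia final, 37 C/5% CO2; decreased signal taken as growth inhibition.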
* marks the source's active call; other numbers are inactive results; [ ] = dose if it differs, or a comment. Unless noted, calls come from the whole dose curve; as a rule, active = well fitted inhibition curve with a large enough effect; inconclusive = small, poorly fitted or top-dose-only effect, or another doubt; inactive = no such curve, though single readings can be large or run the other way.

Screening O=C(c1ccc(F)cc1Cl)N(Cc1ccco1)C1CCS(=O)(=O)C1 (stereo not drawn) returned Pf growth 96h -23% and Pf growth 48h -29%.
Screening CN1CCN/C1=C(/C(Cl)=C(Cl)Cl)[N+](=O)[O-] returned Shiga toxin inh 2, Pf growth 96h 2%, CHX counter -1 and Pf growth 48h 9%.
Screening Clc1ccc(-c2csc(N3CCOCC3)n2)cc1 returned Shiga toxin inh 56*, Pf growth 96h inactive, CHX counter 47* and Pf growth 48h inactive.
Screening N/C(=N\OC(=O)COc1ccc(Cl)cc1)c1cccnc1 returned Shiga toxin inh 62*, Pf growth 96h 36%, CHX counter 15* and Pf growth 48h 42%.
Screening O=C(Nc1ccccc1)C1=C[C@H](c2ccc(C(F)(F)F)cc2)C[C@H](OCc2ccc(CO)cc2)O1 returned Shiga toxin inh 8, Pf growth 96h inconclusive, CHX counter 2 and Pf growth 48h inconclusive.
For O=C(Cc1ccc([N+](=O)[O-])cc1)Nc1cc(C(F)(F)F)cc(C(F)(F)F)c1 the results were Shiga toxin inh -14, Pf growth 96h 15µM*, CHX counter 1 and Pf growth 48h -80%.
Screening CC1(C)CC(=O)C(C=Nc2ccc(N)cc2)=C(O)C1 returned Shiga toxin inh 81*, Pf growth 96h 53%, CHX counter 40* and Pf growth 48h 122%.
Screening O=C(Nc1ncc(Cc2ccc(SC(F)F)cc2)s1)c1ccccc1 returned Shiga toxin inh 11, Pf growth 96h inconclusive, CHX counter -3 and Pf growth 48h -9%.
`CCOc1ccc(NC(=O)CC2S/C(=N/N=C3CCCCCC3)NC2=O)cc1` (stereo not drawn) gave Shiga toxin inh 1, Pf growth 96h inconclusive, CHX counter -2 and Pf growth 48h inconclusive.
For OCCCNCc1ccc(-c2ccccc2)cc1 the results were Shiga toxin inh 30, Pf growth 96h 13%, CHX counter 1 and Pf growth 48h inconclusive.
CC(=O)N1C=Cc2c(c(C)c3c([nH]c4ccccc43)c2C)C1 was read as Shiga toxin inh 25, Pf growth 96h -7%, CHX counter 17* and Pf growth 48h 1.9µM*.
COc1ccc(CCNC(=O)c2cnc3ccccc3n2)cc1 was read as Shiga toxin inh 43, Pf growth 96h 22%, CHX counter 14* and Pf growth 48h 0%.
CSc1nsc(N/N=C/c2ccccc2)c1C#N was read as Shiga toxin inh 51*, Pf growth 96h inconclusive, CHX counter 30* and Pf growth 48h 142%.
Cc1ccc([N+](=O)[O-])c(OCCN2CCc3ccccc3C2)c1 was read as Shiga toxin inh 30, Pf growth 96h inconclusive, CHX counter 16* and Pf growth 48h 25%.
For COC(=O)C1=CN(CC2CCCO2)C=C(C(=O)OC)C1c1cc(OC)c(OC)c(OC)c1 (stereo not drawn) the results were Shiga toxin inh -18, Pf growth 96h 4.1µM*, CHX counter -2 and Pf growth 48h inconclusive.
For Cn1c(=O)c2sccc2n2c(CCCC(=O)Nc3ccc(F)cc3F)nnc12 the results were Shiga toxin inh -6, Pf growth 96h -2%, CHX counter -3 and Pf growth 48h 9%.
C/C(=N\Nc1ccc2nncn2n1)c1ccc(Cl)s1 was read as Shiga toxin inh -5, Pf growth 96h 0%, CHX counter -1 and Pf growth 48h -1%.
CN(C)CCNc1c2c(c(C#N)c3nc4ccccc4n13)CCCC2 was read as Shiga toxin inh -3, Pf growth 96h inconclusive, CHX counter -5 and Pf growth 48h inconclusive.
COc1ccc2oc(C(=O)OCC(=O)N3CC(C)OC(C)C3)c(C)c2c1 (stereo not drawn) was read as Shiga toxin inh 20, Pf growth 96h -23%, CHX counter 0 and Pf growth 48h -4%.
Screening Cc1nc(-c2ccc(S(=O)(=O)Oc3ccccc3Cl)s2)cs1 returned Shiga toxin inh 33*, Pf growth 96h 49%, CHX counter 26* and Pf growth 48h 33%.
`CC(C)(C)c1ccc(C(=O)N2CCN(Cc3ccccc3)CC2)cc1` gave Shiga toxin inh 5, Pf growth 96h -10%, CHX counter 3 and Pf growth 48h inconclusive.
Cc1oc(-c2ccc(Cl)cc2)nc1CN1CCC(C(=O)NCc2cccs2)CC1 was read as Shiga toxin inh -13, Pf growth 96h inconclusive and CHX counter 6.
Cc1ccc(N=C2SC(C(=O)Nc3ccc(OC(F)(F)F)cc3)C(N)=C2C(=O)Nc2c(C)cc(C)cc2C)cc1 (stereo not drawn) was read as Shiga toxin inh 13, Pf growth 96h 12µM*, CHX counter -2 and Pf growth 48h inconclusive.
Screening O=[N+]([O-])c1cccc(/C=N/Nc2cc(N3CCOCC3)ncn2)c1 returned Shiga toxin inh -2, Pf growth 96h inconclusive and CHX counter -3.
Screening COc1cccc(CN(C(=O)Cc2c[nH]c3ccccc23)C(C(=O)NC2CCCCC2)c2cccs2)c1 (stereo not drawn) returned Shiga toxin inh 12, Pf growth 96h 12µM*, CHX counter 12 and Pf growth 48h 9.3µM*.
Cc1ccc(CN2CCSc3ccc(C(=O)N4CCC5(CC4)OCCO5)cc32)cc1 was read as Shiga toxin inh 15, Pf growth 96h inconclusive, CHX counter -4 and Pf growth 48h inconclusive.
`O=C(O)c1ccc(COc2ccc3c(c2)CCC3)cc1` gave Shiga toxin inh 54*, Pf growth 96h 152%, CHX counter 25* and Pf growth 48h 101%.
Screening CCOC(=O)CC1COc2ccccc2N1C(=O)c1cccc([N+](=O)[O-])c1 (stereo not drawn) returned Shiga toxin inh -7, Pf growth 96h 17%, CHX counter -3 and Pf growth 48h 6%[0.00184 µM].
`Cc1cccc(C(=O)N2CCC(=O)N([C@H](COCc3ccccc3)Cc3ccccc3)CC2)c1` gave Shiga toxin inh -4 and CHX counter -2.
Screening COc1ccc2[nH]c3c(NCCN(C(C)C)C(C)C)ncnc3c2c1 returned Shiga toxin inh -6, Pf growth 96h 0.47µM*, CHX counter -5 and Pf growth 48h 2.6µM*.
For O=C1C[C@H](c2ccc3ccccc3c2)N1S(=O)(=O)c1ccccc1[N+](=O)[O-] the results were Shiga toxin inh -5 and CHX counter 15.
Cc1cc(NC(=O)CCCn2nc(C)c([N+](=O)[O-])c2C)no1 was read as Shiga toxin inh -4, Pf growth 96h 1.5µM*, CHX counter 8 and Pf growth 48h 5%.
Screening Cc1c(C)n(C)c2ccc(C(=O)NCCc3ccco3)cc12 returned Shiga toxin inh 69*, Pf growth 96h -12%, CHX counter 39* and Pf growth 48h inconclusive.
Nc1c(N=Nc2ccc(-c3ccc(N=Nc4cc(S(=O)(=O)O)c5ccccc5c4N)cc3)cc2)cc(S(=O)(=O)O)c2ccccc12 was read as Shiga toxin inh -6, Pf growth 96h 1%, CHX counter 19 and Pf growth 48h -3%.
Screening O=C(NC12CC3CC(CC(C3)C1)C2)c1ccc(-c2ccc(Br)cc2)o1 returned Shiga toxin inh 108*, Pf growth 96h inconclusive, CHX counter 68* and Pf growth 48h inconclusive.
COc1ccc(C(=O)Nc2nc(-c3cccs3)cs2)cc1 was read as Shiga toxin inh 84*, CHX counter 45* and Pf growth 48h -7%.

Screens deposited in PubChem BioAssay by National Center for Advancing Translational Sciences (NCATS).
